MEP2 TOR yeast: modulators of MEP2-GFP levels in yeast, primary screen, S. cerevisiae, multiplex flow cytometry, MLPCN library | GFP response vs DMSO, % at 10 µM | actives 0.51% (n = 330,000) | S. cerevisiae MEP2-GFP strain, 3 h; 100% = DMSO control level;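 active means GFP response versus DMSO above a set limit, roughly screen mean plus 3 SD, cut at about 180% in these data; inconclusive means fewer than 70 cells counted for a yeast strain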;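 further: median GFP fluorescence of the barcode-gated MEP2-GFP cells per well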
GASC-1 inh: inhibitors of GASC-1 histone demethylase, primary screen, biochemical, fluorescence, DELFIA europium | GST-JMJD2C(1-420) H3K9me3 demethylation | actives 0.069% (n = 330,000) | Lysine-specific demethylase 4C (Homo sapiens), Q9H3R0 | inhibition, % at 2.35 µM;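 active means more than half of a compound's replicate wells show inhibition beyond 50%, single wells judged on their own value; inconclusive means some, but no more than half, of replicates pass 50% inhibition; inactive means no replicate passes 50% inhibition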;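 further: signal counts dimethyl H3K9 product captured on neutravidin plate; 0% = median of DMSO wells and 100% = 0.3 times that DMSO median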
Target sequence (Q9H3R0 1-420 limits assumed): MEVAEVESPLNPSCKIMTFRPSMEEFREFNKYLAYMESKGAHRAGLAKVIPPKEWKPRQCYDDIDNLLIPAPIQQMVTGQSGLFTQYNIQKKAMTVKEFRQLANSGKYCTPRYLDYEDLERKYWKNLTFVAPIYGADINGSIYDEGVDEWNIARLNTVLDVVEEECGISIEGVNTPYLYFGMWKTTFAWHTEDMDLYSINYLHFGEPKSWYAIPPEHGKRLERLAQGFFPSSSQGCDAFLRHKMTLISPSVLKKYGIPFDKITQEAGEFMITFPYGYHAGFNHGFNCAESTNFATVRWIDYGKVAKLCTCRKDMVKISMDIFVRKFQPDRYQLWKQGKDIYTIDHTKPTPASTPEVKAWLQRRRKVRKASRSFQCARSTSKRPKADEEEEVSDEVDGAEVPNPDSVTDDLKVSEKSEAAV
LAP4-GFP MLPCN: modulators of LAP4-GFP expression in yeast, primary screen, S. cerevisiae, multiplex flow cytometry, MLPCN library; 3 h; median GFP as percent of DMSO wells; AID 2023, 2009; actives 0.34% (n = 320,000); GFP response vs DMSO, % at 10 µM;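 active means GFP response vs DMSO above a set limit, about the screen mean plus 3 SD, cut at about 150% in these data; inconclusive means under 70 cell events counted for the yeast strain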
CIT2-GFP yeast: modulators of CIT2-GFP expression in yeast, primary screen, S. cerevisiae, GFP fusion, multiplex flow cytometry, MLPCN library; S. cerevisiae CIT2-GFP strain, 3 h; 100 means same as DMSO wells; GFP response vs DMSO, % at 10 µM; actives 0.065% (n = 320,000); AID 2029, 2009;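 active means GFP response relative to DMSO above a set limit, near the screen mean plus 3 SD, cut at about 150% in these data; inconclusive means Fewer than 70 cells measured for a yeast strain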;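 further: ratio of well median GFP fluorescence to mean of DMSO wells on the plate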
AGP1-GFP MLPCN: modulators of AGP1-GFP expression in yeast TOR pathway, primary screen, cell-based, multiplex flow cytometry, S. cerevisiae, MLPCN library | 3 h; GFP as percent of DMSO wells | GFP response vs DMSO, % at 10 µM | actives 0.02% (n = 320,000) | AID 2066, 2009;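 active means GFP response relative to DMSO above a set limit, near screen average plus 3 SD, cut at about 150% in these data; inconclusive means fewer than 70 cells counted for the yeast strain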;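 further: median GFP channel fluorescence of the gated AGP1 strain per well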
RPL19A-GFP yeast: RPL19A-GFP expression modulators in yeast, primary screen, cell-based, S. cerevisiae, multiplex flow cytometry, MLPCN. S. cerevisiae RPL19A-GFP strain, 3 h; stronger effect = lower value. percent response vs DMSO, % at 10 µM. actives 0.3% (n = 330,000);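 active means percent response vs DMSO below 50%; inconclusive means fewer than 70 events counted for the yeast strain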;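 further: median channel GFP fluorescence of the barcoded RPL19A-GFP strain; ratio of sample median GFP to plate DMSO average so 100% = DMSO; lower means less RPL19A-GFP as with rapamycin TOR inhibition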
An asterisk follows results filed as active; [ ] = remark or other dose. In the library only some 0.97% were active in any assay of this set; here they are far more common.

How did CCn1c(=O)c2sccc2n(CC(=O)NCCC2=CCCCC2)c1=O do in these assays?
MEP2 TOR yeast: 104.7; GASC-1 inh: -10.2; LAP4-GFP MLPCN: 93.7; CIT2-GFP yeast: 101.3; AGP1-GFP MLPCN: 98.1; RPL19A-GFP yeast: 101.8

Results for Cc1cccc(N=c2oc3cc(O)ccc3cc2C(N)=O)c1 ?
MEP2 TOR yeast: 123.5; GASC-1 inh: -2.0; LAP4-GFP MLPCN: 101.9; CIT2-GFP yeast: 94.7; AGP1-GFP MLPCN: 97.4; RPL19A-GFP yeast: 40.3*

What do the screens show for `C(=N\Nc1ccccn1)/c1c[nH]c2ccccc12`?
MEP2 TOR yeast: 206.5*; GASC-1 inh: -20.8; LAP4-GFP MLPCN: 114.6; CIT2-GFP yeast: 103.5; AGP1-GFP MLPCN: 26.9; RPL19A-GFP yeast: 68.0

How did Cc1cc(NC(=O)CSc2nnc(Nc3ccccc3)s2)no1 do in these assays?
MEP2 TOR yeast: 102.4; GASC-1 inh: -4.1; LAP4-GFP MLPCN: 99.0; CIT2-GFP yeast: 101.0; AGP1-GFP MLPCN: 102.5; RPL19A-GFP yeast: 100.3

What do the screens show for `COc1ccc(OCCOc2ccccc2[N+](=O)[O-])cc1`?
MEP2 TOR yeast: 94.8; GASC-1 inh: -6.2; LAP4-GFP MLPCN: 89.1; CIT2-GFP yeast: 94.8; AGP1-GFP MLPCN: 86.5; RPL19A-GFP yeast: 98.6

Results for CCN(CC)Cc1c(C(=O)N/N=C/c2cccc3ccccc23)nnn1-c1nonc1N ?
MEP2 TOR yeast: 111.5; GASC-1 inh: -11.9; LAP4-GFP MLPCN: 102.0; CIT2-GFP yeast: 105.7; AGP1-GFP MLPCN: 96.1; RPL19A-GFP yeast: 99.0

What do the screens show for `O=C(CN1C(=O)S/C(=C\c2ccc(F)cc2)C1=O)NCCCn1ccnc1`?
MEP2 TOR yeast: 154.2; GASC-1 inh: 4.5; LAP4-GFP MLPCN: 62.1; CIT2-GFP yeast: inconclusive; AGP1-GFP MLPCN: 13.4; RPL19A-GFP yeast: 18.1*[may fluoresce violet]

How did O=C(O)c1ccc(N2C(=O)CC(N3CCN(c4cccc(C(F)(F)F)c4)CC3)C2=O)cc1 (centres undefined) do in these assays?
MEP2 TOR yeast: 602.6*[may fluoresce violet]; GASC-1 inh: -12.5; LAP4-GFP MLPCN: 90.3; CIT2-GFP yeast: inconclusive; AGP1-GFP MLPCN: inconclusive; RPL19A-GFP yeast: 38.5*[may fluoresce violet]

Results for COCCc1nc2ccc(C(=O)N(C)Cc3cccc(-n4nc(C)cc4C)c3)cc2o1 ?
MEP2 TOR yeast: 105.4; GASC-1 inh: 7.3; LAP4-GFP MLPCN: 79.2; CIT2-GFP yeast: 113.9; AGP1-GFP MLPCN: 101.4; RPL19A-GFP yeast: 117.8

Results for COc1cccc(NC(=O)CN2CCN(S(=O)(=O)c3ccc(C(C)C)cc3)CC2)c1 ?
MEP2 TOR yeast: 118.5; GASC-1 inh: -5.3; LAP4-GFP MLPCN: 76.5; CIT2-GFP yeast: inconclusive; AGP1-GFP MLPCN: inconclusive; RPL19A-GFP yeast: 39.5*[may fluoresce violet]

What do the screens show for `CCN(CC)CCCN(C(=O)c1ccc(Br)cc1)c1nc(-c2ccc(OC)cc2)cs1`?
MEP2 TOR yeast: active; GASC-1 inh: -8.1; LAP4-GFP MLPCN: 276.2*; CIT2-GFP yeast: 159.9*; AGP1-GFP MLPCN: 160.8*; RPL19A-GFP yeast: 80.3

How did COc1ccccc1OCC(=O)Nc1ccc(S(=O)(=O)Nc2onc(C)c2C)cc1 do in these assays?
MEP2 TOR yeast: 311.4*[may fluoresce violet]; GASC-1 inh: 0.1; LAP4-GFP MLPCN: 77.9; CIT2-GFP yeast: inconclusive; AGP1-GFP MLPCN: inconclusive; RPL19A-GFP yeast: 46.2*[may fluoresce violet]

Results for O=C(NCCc1nnc2ccc(SCC(=O)N3CCCC3)nn12)c1ccccc1 ?
MEP2 TOR yeast: 105.9; GASC-1 inh: -10.9; LAP4-GFP MLPCN: 104.5; CIT2-GFP yeast: 95.3; AGP1-GFP MLPCN: 96.7; RPL19A-GFP yeast: 96.6

Results for NC(=O)c1ccc(-n2nnnc2SCC(=O)c2ccc(O)c(O)c2)cc1 ?
MEP2 TOR yeast: 103.4; GASC-1 inh: -6.7; LAP4-GFP MLPCN: 98.4; CIT2-GFP yeast: 94.4; AGP1-GFP MLPCN: 95.9; RPL19A-GFP yeast: 102.2

How did NC(=O)C1CCN(C(=O)CCCCCn2c(=O)[nH]c3ccsc3c2=O)CC1 do in these assays?
MEP2 TOR yeast: 222.0*[may fluoresce violet]; GASC-1 inh: 4.7; LAP4-GFP MLPCN: 82.6; CIT2-GFP yeast: inconclusive; AGP1-GFP MLPCN: inconclusive; RPL19A-GFP yeast: 22.3*[may fluoresce violet]

Results for COCCN(C(=O)CSc1nnc(-c2ccccc2F)n1N)c1c(N)n(Cc2ccccc2)c(=O)[nH]c1=O ?
MEP2 TOR yeast: 96.9; GASC-1 inh: -2.6; LAP4-GFP MLPCN: 93.5; CIT2-GFP yeast: 93.6; AGP1-GFP MLPCN: 91.8; RPL19A-GFP yeast: 87.4

What do the screens show for `COc1cc(C(C(=O)NC2CCCC2)N(CCO)C(=O)Cn2nnc(-c3ccc(C)o3)n2)ccc1O` (centres undefined)?
MEP2 TOR yeast: 106.2; GASC-1 inh: 6.7; LAP4-GFP MLPCN: 93.4; CIT2-GFP yeast: 98.3; AGP1-GFP MLPCN: 97.8; RPL19A-GFP yeast: 96.4

Results for O=C(NCC(=O)N1CCN(S(=O)(=O)c2ccccc2F)CC1)c1ccc(Br)o1 ?
MEP2 TOR yeast: 94.3; GASC-1 inh: -12.1; LAP4-GFP MLPCN: 80.7; CIT2-GFP yeast: 95.0; AGP1-GFP MLPCN: 91.3; RPL19A-GFP yeast: 80.9

How did Cc1ccc(S(=O)(=O)Nc2nc(C)c(C(=O)NNS(=O)(=O)c3cc(C)ccc3C)s2)cc1 do in these assays?
MEP2 TOR yeast: 241.3*[may fluoresce violet]; GASC-1 inh: -33.1; LAP4-GFP MLPCN: 65.6; CIT2-GFP yeast: inconclusive; AGP1-GFP MLPCN: inconclusive; RPL19A-GFP yeast: 50.7

How did Cc1cc2ccccn2c1C(=O)c1cccc([N+](=O)[O-])c1 do in these assays?
MEP2 TOR yeast: 111.4; GASC-1 inh: -9.3; LAP4-GFP MLPCN: 106.1; CIT2-GFP yeast: 103.0; AGP1-GFP MLPCN: 111.4; RPL19A-GFP yeast: 104.5

Results for COc1ccccc1N=c1oc2cc(O)ccc2cc1C(N)=O ?
MEP2 TOR yeast: 297.7*[may fluoresce violet]; GASC-1 inh: 22.5; LAP4-GFP MLPCN: 94.4; CIT2-GFP yeast: inconclusive; AGP1-GFP MLPCN: inconclusive; RPL19A-GFP yeast: 15.1*[may fluoresce violet]

How did CN(C)CCN(C(=O)/C=C/c1cccs1)c1nc2ccc(F)cc2s1 do in these assays?
MEP2 TOR yeast: 94.8; GASC-1 inh: 50.3*; LAP4-GFP MLPCN: 91.4; CIT2-GFP yeast: 90.9; AGP1-GFP MLPCN: 93.1; RPL19A-GFP yeast: 95.9

How did COc1ccc(C(=O)NNC(=O)CCc2ccccc2OC)cc1 do in these assays?
MEP2 TOR yeast: 96.4; GASC-1 inh: 0.4; LAP4-GFP MLPCN: 96.7; CIT2-GFP yeast: 101.9; AGP1-GFP MLPCN: 99.9; RPL19A-GFP yeast: 98.5

How did COc1ccc(Cl)cc1N(CC(=O)N1CCCC1)S(=O)(=O)c1ccc(C)cc1 do in these assays?
MEP2 TOR yeast: 216.3*[may fluoresce violet]; GASC-1 inh: -9.2; LAP4-GFP MLPCN: 90.2; CIT2-GFP yeast: inconclusive; AGP1-GFP MLPCN: inconclusive; RPL19A-GFP yeast: 47.0*[may fluoresce violet]

Results for COc1ccc(C)cc1NC(=O)C1CCCN(S(=O)(=O)c2cccc3cccnc23)C1 (centres undefined) ?
MEP2 TOR yeast: 95.9; GASC-1 inh: 9.4; LAP4-GFP MLPCN: 98.3; CIT2-GFP yeast: 95.6; AGP1-GFP MLPCN: 99.0; RPL19A-GFP yeast: 94.6
